Bioassay records: PubChem, National Center for Advancing Translational Sciences (NCATS)
Only a selection was taken, and hits are over-represented in it overall.
Pf Dd2 inh: Plasmodium falciparum Dd2 growth inhibition. AID 1347417. actives 4.3% (n = 120,000). Potency, µM (doses to about 28.9 µM), for inactives: at the highest dose activity, negative = inhibition, most hits filed as inhibitors. P. falciparum Dd2 growth, SYBR Green, 72 h; active means well fitted inhibition curve with a large enough effect;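 further: plate controls were DMSO vehicle for no effect and reference drug for full effect; nearly all actives have a fitted effect of over 65% in size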
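Infected erythrocytes (Dd2, 0.3% parasitemia, 2.5% hematocrit final) are added to compound in RPMI-1640/Albumax II medium, grown 72 h at 37C in low oxygen, then lysed with saponin/Triton-X containing SYBR Green and read by fluorescence.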
* marks the source's active call; other numbers are inactive results; i = inactive; [ ] = remark or other dose. Potency means the concentration at half of the fitted maximal effect.

SMILES	Pf Dd2 inh
Cc1cccc(C(=O)Nc2c(-c3ccccc3)nc3cc(C)ccn23)c1	-4%
COc1ccc(CN2CCc3nc(C(C)C)nc(-c4ccc(O)cc4)c3CC2)cc1	2.2µM*
c1csc(-c2nc3ccccn3c2Nc2ccc3c(c2)OCCO3)c1	17%
O=C(O)c1cc(Br)cc(S(=O)(=O)NC2CCCCC2)c1	-3%
O=C(CN1CCSc2ccccc21)N1CCN(c2ccc(F)cc2)CC1	3%
CCOC(=O)c1cc(-c2ccccc2)n(CCC(=O)Nc2cc(OCC)ccc2OCC)c1C	21%
Cc1nonc1OCCn1cc(C2CCCNC2)nn1 (stereo not drawn)	-6%
COc1cc2nc(NCCc3cccc(C)c3)n3nc(-c4ccccc4)nc3c2cc1OC	0.5µM*
CC(C)Cn1c(CN2CCSCC2)cnc1S(=O)(=O)Cc1ccccc1	-22%
COC(=O)c1c(NC(=O)COc2c(C)ccc(C)c2C)sc2c1CCC(C)C2 (stereo not drawn)	26%
CCCC(=O)N1Cc2ccccc2CC2(CCN(Cc3ccc(O)cc3)C2)C1 (stereo not drawn)	13µM*
Cc1c(CC(=O)N2CCC(C#N)CC2)c2c(n1Cc1ccccc1)CCCC2=O	-22%
COc1ccc(Cl)cc1NC(=O)N1CC(=O)Nc2sc3c(c2C1c1ccccc1)CCCC3 (stereo not drawn)	11µM*
Cc1ccc(OCc2nc(C3CN(C(=O)c4ccc(Cn5nc(C)cc5C)o4)C3)no2)cc1	i
CS(=O)(=O)N1CCCC(c2nc(-c3cccnc3)no2)CCNC(=O)CC1 (stereo not drawn)	-12%
CCOC(=O)Cn1c(-c2cccs2)cc2cc(Cl)ccc21	-12%
O=C(Nc1ccccn1)C1CC(=O)N(c2n[nH]c3ccccc23)C1 (stereo not drawn)	-13%
COc1ccc(N2CC(C(=O)NCc3cccc(Cl)c3)NC2=O)cc1 (stereo not drawn)	-12%
Clc1ccc(-c2cnc([C@@H]3COCCN3C3CCC3)[nH]2)cc1	i
Cn1cc(-c2cc(=O)c3ccnc(NCc4ccc(F)cc4)c3o2)cn1	-21%[44.1 µM]
Cc1ccc(S(=O)(=O)N2CCN(C)C3(CCC(=O)N(C)CC3)C2)cc1F (stereo not drawn)	-11%
CO[C@H](C)[C@H](N)C(=O)N1CCC(c2cc(Cc3ccccc3)[nH]n2)CC1	4%
COc1cccc(C(=O)N2CCC(C(NC(=O)c3ccccc3)C(=O)NCc3ccco3)CC2)c1 (stereo not drawn)	8.9µM*
CC(C)CCN1C(=O)CC[C@]2(C(=O)N(C)CCc3ccccn3)CCCC[C@@H]12	-23%
Fc1ccc(C2Cn3nnc(-c4nc(-c5cccnc5)no4)c3CO2)cc1 (stereo not drawn)	i
SMILES	Pf Dd2 inh
CCNC(=O)N1C[C@@H](Oc2cccnc2)C[C@@H]1C(=O)NCCOC	-1%
Cc1ccccc1CNC(=O)c1ccc(-n2c(C)cc3c2CCCC3)cc1	10µM*
O=C(CC1C(=O)NCCN1CC(c1ccccc1)c1ccccc1)NCc1ccco1 (stereo not drawn)	-13%
CN(CC1Cc2ccccc2CN1C)C(=O)c1cnc2nc[nH]n2c1=O (stereo not drawn)	0%
C=CCNC(=O)N[C@H]1CCN(C(=O)CC(C)(C)C)[C@@H]1C(=O)N[C@@H](Cc1cccs1)C(N)=O	1%
COc1ccc(C(=O)N2CCC3(CC2)NC(=O)N(c2ccccc2)N3)cc1OC	14%
COc1ccc(-c2c(C)c3ccc(O)c(CN4CCC(C)CC4)c3oc2=O)cc1OC	10µM*
CCn1ccc(C(=O)N2CCCC(c3nn(C)c(=O)n3-c3ccccc3)C2)n1 (stereo not drawn)	7%
c1cncc(-c2nnc3n2CCN(Cc2cncs2)C3)c1	1%[44.1 µM]
CCC(=O)C1=C(c2cccc([N+](=O)[O-])c2)N(C(=O)CC)n2c(nnc2C2CCCCC2)S1	1.4µM*
CC(C)NC(=O)NCc1nnc2n1C(C(=O)NCc1ccc(F)cc1)CC2 (stereo not drawn)	26%
Cc1cc2nc(CO[C@H]3CN(Cc4nccn4C)C[C@H]3F)[nH]c2cc1C	-6%[44.1 µM]
O=C([C@@H]1C[C@H](F)CN1C(=O)c1ccccc1C(F)(F)F)N1CCOCC1	-11%
Cc1cccc(CN2CCOc3c(O)cc(-c4ccccc4C)cc3C2)n1	8.9µM*
Cc1cnc(CCNC(=O)c2n[nH]c3ccccc23)n1C1CCCC1	3.2µM*
Cc1nnc(CN(C)c2ccc(-c3nc(CCCc4ccccc4)no3)cn2)o1	i
O=C(Nc1ccc(F)cc1)c1cc2cccnn2n1	i
COc1ccc(-c2nc(C(C)C)nc3c2CN([S+](=O)([O-])c2cccc(OC)c2)CC3)cc1	i
Cc1c(Cl)cccc1-n1ncc(C(=O)N2CCN(C)CC2)c1C1CCN(C(=O)OC(C)(C)C)CC1	-10%
Cc1ccc(C(=O)NCCSc2c[nH]c3ccccc23)cc1C	7%
COCCN1C(=O)[C@H]2CN(Cc3ccccc3OC(F)(F)F)C[C@H]2C1=O	50%
Cc1cc(N2CCN(C(=O)[C@H]3CC[C@@H](N)C3)CC2)n2ncnc2n1	11%
C=CCCC(CN1CCCOCC1)Oc1ccc(-c2ccccc2)nn1 (stereo not drawn)	14µM*
CC(C)(C)NS(=O)(=O)c1ccccc1-c1nc(N)nc2c1CCC2	-10%
COc1ccccc1CNC(=O)Cn1c(=O)ccc2cc(S(=O)(=O)N3CCC(C)CC3)ccc21	11%
SMILES	Pf Dd2 inh
COCC1CN(C)CC12CCN(C(=O)c1ccc(OC(F)(F)F)cc1)CC2 (stereo not drawn)	i
CCOCCn1c(=O)n(CC[C@H](O)c2ccccc2)c2cc(C(=O)O)cnc21	21%
C#CCNC(=O)C[C@@H]1CCN(C(=O)c2ccc(F)cc2)C[C@@H]1CC	-4%[44.1 µM]
O=C(NCC1CCN(Cc2cccc(F)c2)CC1)c1cc2ccc3cccnc3c2[nH]1	7.1µM*
C[C@]1(O)CCN(C(=O)c2cnn3cc(CCO)cnc23)C[C@@H]1O	3%
COC(=O)C1=C(C)N=C2SC=C(CC(=O)NCc3ccco3)N2C1c1ccccc1OC (stereo not drawn)	i
COc1cccc(OCc2nc3c(n2Cc2ccccc2)C(=O)N(Cc2cccc(Cl)c2)CCN3)c1	13µM*
CC(=O)N1CCC(NC[C@@H]2C=C(C)[C@H](Cc3nc4ccncc4[nH]3)C[C@H]2C(C)C)CC1	i
Cc1ccc(C(C)C)c(OCC(=O)Nc2cccc(-c3nc4ncccc4o3)c2)c1	-14%
COc1cccc(CNC(=O)N2c3ccccc3CC2c2nc(C3CC3)no2)c1 (stereo not drawn)	21%[5.79 µM]
CC(=O)N1CCc2nc(C(C)C)nc(-c3ccc(O)cc3)c2C1	-14%[44.1 µM]
COc1cc(=O)n2c(c1C(=O)Nc1ccccc1C)CCCC2	19%
Fc1cccc(-c2nnn3c2nc(NC2CCCCC2)c2ccccc23)c1	8.9µM*
O=C(c1cc2ccccc2[nH]1)N1CCC(c2noc(C3CC3)n2)C1 (stereo not drawn)	i[5.79 µM]
COc1ccc(-c2nc(C3CC(=O)N(c4ccc(F)cc4)C3)no2)cc1 (stereo not drawn)	59%
COc1cccc(OC2CN(C(=O)c3[nH]c4c(C)cc(C)cc4c3C)C2)c1	2%
COc1ccc(-c2noc(C(=O)O)c2[C@@H](C)NC(=O)c2ccccc2)cc1	-19%[44.1 µM]
CC(=O)N1CC2(CCCN2CC2CC2)Cc2ccccc21 (stereo not drawn)	10µM*
